Results reported in PubChem BioAssay AID624416 (The Scripps Research Institute Molecular Screening Center, 2012).
Out of some 360,000 compounds screened, about 1,500 (0.42%) were called active. The entries come from a sample that favours actives as a whole. Values without a mark were called inactive. Cut-off read from the data, not from the text of the source: active = inhibition above about 8.5%; inactive = the rest.

The compounds below were run on HIV-1 gp120 / PG9 antibody interaction (assay: small molecules engaging PG9 antibody – biochemical, TR-FRET, primary screen (AID 624416)). Settings: TR-FRET gp120-PG9 antibody binding; at 6.7 µM; active compounds read high.

| Structure (SMILES) | inhibition |
| --- | --- |
| CCN(CC)C(=O)c1ccc(NC(=O)c2sccc2-c2ccccc2)cc1 | 9.48% (active) |
| CC(=O)Nc1ccc(C(=O)C(Cc2ccccc2)N(C)C)cc1 (stereo not given) | -2.82% |
| COc1ccc(C2C=C(C)Oc3c2c(=O)oc2ccccc32)cc1OC (stereo not given) | 0.19% |
| N#CC1=C(N)Oc2c(c(=O)oc3ccccc23)C1c1ccccc1OC(=O)c1cccs1 (stereo not given) | 11% (active) |
| C[C@]12CCCCC1=CC(=O)C1C2CC[C@@]2(C)C1C[C@@H](F)[C@@H]2O (stereo not given in full) | 0.27% |
| Cc1cc2ccccn2c1C(C[N+](=O)[O-])c1c(F)cccc1Cl (stereo not given) | 1.04% |
| CN1CCN(Cc2ccccc2C(F)(F)F)CC1 | 1.87% |
| CCN(CC)C(=O)c1ccc(NC(=O)c2cc(-n3cnnc3)ccc2Cl)cc1 | -0.62% |
| O=C1NC(=O)C(CCc2ccccn2)(Cc2cccc(Cl)c2Cl)C(=O)N1c1ccc(Br)cc1 (stereo not given) | -0.96% |
| CCNc1nc2[nH]c(=O)c3c(c2s1)OC(N)=C(C#N)C3c1cccs1 (stereo not given) | -1.83% |
